Measured values from the supplement of paper PMC11577813, “Eurasian spruce bark beetle detects lanierone using a highly expressed specialist odorant receptor, present in several functional sensillum types” (BMC Biology, 2024).
± gives the standard deviation of the averaged measurements.

Test system: lanierone-responsive B-neuron OSN class (ItypOR36)
Experiment: net action potential response of lanierone B-neuron (blank-subtracted) (spikes/s (Hz)); higher = stronger excitation
Conditions: 10 µg on filter paper, neuron: B neuron (small spike amplitude)
Procedure: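 Single sensillum recordings from antennal olfactory sensilla of live adult Ips typographus. Each compound was 10 µg in paraffin oil, delivered as a 0.5 s puff. Net response = spikes in the first 0.5 s of response minus the 0.5 s pre-stimulus count, doubled to give Hz, with blank response subtracted. Values are for the small-spike lanierone-responsive B-neuron (putatively expressing ItypOR36), recorded in sensilla co-housing the A-neuron class; N = 1-4, averaged.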

[1] = co-localized A-neuron class: (4S)-cis-verbenol
[2] = co-localized A-neuron class: (5S,7S)-trans-conophthorin
[3] = co-localized A-neuron class: (+)-isopinocamphone
[4] = co-localized A-neuron class: (+)-trans-4-thujanol
[5] = co-localized A-neuron class: ipsdienol
[6] = co-localized A-neuron class: myrcene
[7] = co-localized A-neuron class: p-cymene

| Structure (SMILES) | net action potential response [1] | net action potential response [2] | net action potential response [3] | net action potential response [4] | net action potential response [5] | net action potential response [6] | net action potential response [7] |
| --- | --- | --- | --- | --- | --- | --- | --- |
| C[C@H]1C(=O)C[C@H]2C[C@@H]1C2(C)C [(-)-Pinocamphone] | -2 ± 2 | -4 ± 8.7 | -1.33 ± 1.1 | 1 ± 3.8 | 0 ± 6 | 4 | -2 ± 3.5 |
| CC/C=C/CCO | 2 ± 4 | -5.33 ± 6.1 | -2 ± 5.3 | -0.5 ± 6.6 | 0 ± 4 | -2 | -0.667 ± 3.1 |
| C=CC(=C)CCC=C(C)C [Myrcene] | 7.33 ± 7.6 | 0 ± 6 | 1.33 ± 9 | 2.5 ± 6.6 | 2.67 ± 4.2 | -6 | -2.67 ± 4.6 |
| CC(=O)OCc1ccccc1 [Benzyl acetate] | 2.67 ± 6.4 | 2 ± 5.3 | 3.33 ± 6.1 | -0.5 ± 1.9 | -6.67 ± 3.1 | 0 | 0.667 ± 4.2 |
| CC(=O)CC/C=C(\C)CCC=C(C)C [Geranylacetone] | -2 ± 2 | -2 ± 2 | -1.33 ± 4.2 | 0 ± 4.3 | -3.33 ± 5.8 | -2 | 0 ± 2.8 |
| CC1=CCC(=C(C)C)CC1 [Terpinolene] | 4.67 ± 6.4 | 2 ± 2 | -4 ± 2 | -3 ± 3.8 | 2 ± 5.3 | -8 | 0.667 ± 2.3 |
